Shown are actives, neighbours in structure and some others; about 2.8% of the full set was active somewhere.
PG9 binder: PG9 antibody binding by small molecule; inhibition, % at 6.7 µM; AID 624416; TR-FRET gp120-PG9 antibody binding; 0.43% of 360,000 active; in the data active = inhibition above about 8.5%
proKLK7 act: proKLK7 (human) activation, primary screen | purified proKLK7, EDANS-DABCYL substrate fluorescence; 100% is mature enzyme control, 0% vehicle | AID 652039 | P49862 | 0.9% of 370,000 active | activation, % at 7 µM;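 active = activation above the mean of all tested compounds plus 3 SD, computed per campaign excluding outliers beyond control limits, cut at about 13% in these data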
NR1D1 modulator: Rev-erb alpha (human) modulation; P20393; Rev-erbα–FITC-DNA binding, fluorescence polarization, 90 min; activity, % at 10 µM; 0.79% of 370,000 active; AID 1259318;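 active = activity above about 14%, limit read from the data; passing the limit was not always enough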;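 also: 0% = DMSO wells with 35 nM protein and 100% = DMSO wells with 750 nM protein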
PP5 primary: inhibitors of human protein phosphatase 5 (PP5); 0.18% of 320,000 active; purified PP5c, OMFP substrate fluorescence; inhibition, % at 6.7 µM;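 active = inhibition above the campaign's mean inhibition across all tested compounds plus 3 SD, cut at about 9.5% in these data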;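 also: 0% = DMSO only and 100% = 100 µM cantharidin control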
JMJD2C inh: inhibitors of human GASC-1 (JMJD2C) demethylase; 0.069% of 330,000 active; AID 2099; inhibition, % at 2.35 µM; GST-JMJD2C(1-420) H3K9me3 demethylation, DELFIA europium;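 active = more than half of a compound's replicate wells show inhibition beyond 50%, single wells judged on their own value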;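 also: signal counts dimethyl H3K9 product captured on neutravidin plate; 0% = median of DMSO wells and 100% = 0.3 times that DMSO median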
Target sequence (Q9H3R0 1-420 limits assumed): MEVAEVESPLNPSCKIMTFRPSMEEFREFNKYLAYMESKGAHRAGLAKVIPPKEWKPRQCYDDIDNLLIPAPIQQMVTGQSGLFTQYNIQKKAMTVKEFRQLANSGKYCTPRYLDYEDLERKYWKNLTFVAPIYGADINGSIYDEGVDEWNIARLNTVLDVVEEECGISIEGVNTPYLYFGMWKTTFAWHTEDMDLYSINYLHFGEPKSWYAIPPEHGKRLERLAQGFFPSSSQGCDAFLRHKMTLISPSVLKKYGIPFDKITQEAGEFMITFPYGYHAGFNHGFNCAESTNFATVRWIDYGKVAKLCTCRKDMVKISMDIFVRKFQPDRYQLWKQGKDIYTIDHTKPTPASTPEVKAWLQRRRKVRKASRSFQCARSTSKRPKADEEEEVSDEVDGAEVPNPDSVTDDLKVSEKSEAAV
PP1 inh: blocks human PP1-alpha phosphatase, a PP5 counter-screen | purified PP1alpha, OMFP fluorescence | inhibition, % at 6.7 µM | 0.9% of 320,000 active | AID 2235;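 active = inhibition above the mean inhibition of all tested compounds plus 3 SD, computed separately for each screening campaign, cut at about 15% in these data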
KLK7 act conf: proKLK7 activation, confirmation; shares compounds with proKLK7 act; purified proKLK7, EDANS-DABCYL substrate fluorescence; scaled: vehicle 0, mature enzyme 100; activation, % at 7 µM; 68% of 3,200 active; AID 686949;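 active = activation, as change over the incubation, above the mean of all tested compounds plus 3 SD, cut at about 13% in these data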
EDANS-DABCYL int: fluorescence interference counter-screen for KLK7 activators; AID 686952; EDANS-DABCYL substrate fluorescence interference, no enzyme, 4 h; solvent 0%, active enzyme control 100%; activation, % at 7 µM; shares compounds with proKLK7 act; 80% of 3,200 active;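 active = activation above the all-compound mean plus 3 SD, ignoring values outside control-based bounds, cut at about 4.8% in these data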;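 also: value is the 4 h activation minus the activation read at time zero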
K7 EDANS ctr: counter-screen for kallikrein-7 activators: EDANS-DABCYL interference, dose response. EC50, µM. EDANS-DABCYL peptide fluorescence interference, no enzyme. 20% of 250 active. AID 720493. shares compounds with proKLK7 act;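 active = compounds that raise the fluorescence signal in this interference counterscreen, with EC50 at or below 10 µM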;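 also: intact quenched peptide substrate alone read at 355 nm excitation and 520 nm emission; signal is fluorescence gain from T0 to T4 after four hours at room temperature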
* hit, by the source's call; i = inactive; · = no result given.

SMILES	PG9 binder	proKLK7 act	NR1D1 modulator	PP5 primary	JMJD2C inh	PP1 inh	KLK7 act conf	EDANS-DABCYL int	others
CCN1C(=O)/C(=C/C=C2/Sc3ccccc3N2CCO)SC1=S	-2	0	14	1	0	0	·	·
N=c1c(C(=O)NCC2CCCO2)cc2c(=O)n3ccccc3nc2n1Cc1ccccc1 (centres undefined)	3	118*	3	0	-29	-3	24*	23*
COc1cccc(OC(=O)c2cc3ccccc3oc2=O)c1	-1	2	2	-1	-20	-4	·	·
O=C(CSc1nnc(COc2ccccc2)n1-c1ccc(Cl)cc1)Nc1ccc2c(c1)OCCO2	·	0	2	·	·	·	·	·
O=C(NCCCc1ccccc1)OC1CC2CC1[C@H]1CCCCN1C2 (some centres undefined)	·	-1	-5	·	·	·	·	·
C/C=C(\C)C(=O)N1CC2(CC(c3cccc(NC(=O)CC(c4ccccc4)c4ccccc4)c3)=NO2)C[C@H]1C(N)=O (some centres undefined)	·	·	·	·	-1	·	·	·
COC(=O)c1ccc(S(=O)(=O)N2CCC(NC(=O)Cc3cccc(C)c3)CC2)cc1	·	0	1	·	·	·	·	·
COc1ccc(C(=O)N2CCC[C@@H]2C(=O)N2CCC[C@@H]2C(=O)NCc2ccccc2)cc1F	0	0	5	·	·	·	·	·
CCOc1c2ccoc2nc2c(OC)c(OC)ccc12	1	13*	-1	7	7	-4	9	14*
CCCCc1cc(=O)oc2cc(C)cc(OCC(=O)O)c12	0	12	-2	0	11	0	·	·
O=C(Oc1cc2oc(=O)c3c(c2cc1Cl)CCCC3)c1cccs1	1	62*	-9	4	-30	-1	260*	223*
O=c1nc2ccc(Cl)cn2c2ccc(S(=O)(=O)N3CCOCC3)cc12	0	20*	-3	3	-16	-1	70*	78*
O=C(CNC(=O)c1sc2ccccc2c1Cl)NCc1cccnc1	0	-1	0	2	1	-2	·	·
CCOC(=O)C1=C(c2ccccc2)N=c2s/c(=C\c3cc(OC)c(OC)c(OC)c3)c(=O)n2C1c1cccs1 (centres undefined)	2	1	3	3	2	0	·	·
CCN(CC)c1ccc2cc(-c3nc4ccccc4[nH]3)c(=O)oc2c1	·	·	·	-22	-18	-20	·	·
c1ccc(Nc2c(-c3ccco3)nc3ccccn23)cc1	-4	16*	2	2	3	-1	68*	72*
CC(C)CN1C(=O)C[C@]2(C(=O)N(C)c3ccc(NS(=O)(=O)C4CCCCC4)cc32)C1c1ccccc1 (some centres undefined)	·	0	-5	·	·	·	·	·
C=CCN(CC=C)c1nc2ccccc2nc1C(C#N)C(=O)OC(C)C (centres undefined)	-1	19*	-4	3	-2	2	22*	22*
Cc1ccc(-c2cn3cccnc3n2)cc1NC(=O)c1cccs1	1	33*	4	4	4	-3	35*	39*
O=C1c2ccccc2NC2(CCCC2)N1NS(=O)(=O)c1ccccc1	0	37*	-3	1	46	-3	31*	28*
COc1ccc(-c2cc(-c3ccccc3)nc3ncnn23)cc1	-1	15*	-1	-1	-9	1	-52	-76
COCCN(CCOC)Cc1c(O)ccc2c3c(c(=O)oc12)CCC3	1	61*	-3	0	3	0	70*	74*
Cc1cc(-n2c(=O)[nH]c(=O)n(C)c2=O)ccc1Oc1ccc(SC(F)(F)F)cc1	·	·	0	·	·	·	·	·
CCOC(=O)[C@]12CCCCC/C=C\1N(CCc1ccc(Cl)cc1)C(=O)[C@H]2CC(=O)NCCc1ccccc1OC	·	0	8	·	·	·	·	·
Cc1ccc(-c2nnc(SCC(=O)Nc3ccc(OCc4ccccc4)cc3)n2-c2ccc(Cl)cc2)cc1	·	0	4	·	·	·	·	·
SMILES	PG9 binder	proKLK7 act	NR1D1 modulator	PP5 primary	JMJD2C inh	PP1 inh	KLK7 act conf	EDANS-DABCYL int	others
Cc1oc2cc(OC(=O)c3ccco3)ccc2c(=O)c1-c1nc2ccccc2n1C	-4	16*	-5	3	1	2	115*	104*
O=C(NCCCN1CCOCC1)c1cc2nc(-c3ccco3)cc(C(F)(F)F)n2n1	1	15*	2	0	10	-2	14*	11*	K7 EDANS ctr=>70
CC(NC(=O)c1c(N)[nH]c(C(=O)c2ccc(Cl)cc2)c1-c1ccc(Br)cc1)c1cccc2ccccc12 (centres undefined)	0	0	-8	·	·	·	·	·
COc1cc(/C=C2/NC(=O)N(CC(=O)Nc3cccc(C)c3)C2=O)ccc1OCC(N)=O	-3	146*	-3	1	-15	3	50*	54*
COC(=O)c1ccc(-c2nc3ccccc3[nH]2)cc1	-2	43*	1	1	-4	-1	79*	73*
Brc1ccc2nc(-c3c[nH]c4ccccc34)cn2c1	-3	-1	-5	3	11	-4	·	·
Cc1cc(=O)oc2c(CN3CCN(C)CC3)c(O)c(Cl)cc12	2	58*	4	0	30	-3	76*	77*
COC(=O)c1ccc(C(=O)Nc2ccc3nc(-c4cccnc4)[nH]c3c2)cc1	0	20*	-4	3	3	0	-14	-13
COc1ccc(NC(=O)CSc2sc3c(O)cc(=O)[nH]c3c2C#N)c(OC)c1	1	-1	-7	1	11	13	·	·
CCCCCN1CCCCC(NC(=O)c2ccccc2OC)C1=O (centres undefined)	·	0	-3	·	·	·	·	·
COC(=O)c1c(N)n(-c2ccc(NC(C)=O)cc2)c2nc3ccccc3nc12	-1	24*	-3	3	5	-1	76*	73*
Cc1cccc(-n2c3nc(=O)[nH]c(=O)c-3cc3c(C)nn(-c4ccccc4)c32)c1C	0	14*	-5	3	10	-1	46*	58*
CNC(=S)NNC(=O)c1cccn(Cc2cccc(Cl)c2)c1=O	2	15*	-2	2	-2	-1	30*	34*
O=C(Nc1ccccc1C(=O)Nc1ccccc1C(=O)O)c1ccccc1	1	0	8	2	55	6	·	·
CC(C)(C)OC(=O)NCCCCCNC(=O)c1ncn2c1c(=O)[nH]c1ccccc12	-5	-2	0	·	·	·	·	·
CCCCN1CC(COc2ccc(OC)cc2)OCCS1(=O)=O (centres undefined)	1	0	-1	·	·	·	·	·
COc1ccc(-n2nc(C(=O)NCC(=O)Nc3cc(OC)c(OC)c(OC)c3)c3ccccc3c2=O)cc1OC	-2	42*	12	2	26	-2	66*	66*

Screens: PubChem, several laboratories
